Eight compounds from PubChem BioAssay AID1347142 (National Center for Advancing Translational Sciences (NCATS), 2019) can be followed below.

The structures appear in SMILES notation. Results filed as inconclusive are left out. Where a call stands in place of a potency, no number is given. Active and inactive are the calls of the source. Calls follow the shape of the dose curve; as a rule, active = well fitted inhibition curve with a large enough effect; inconclusive = small, poorly fitted or top-dose-only effect; inactive = no such curve, though single readings can be large or run the other way.
Also: nearly all actives have a fitted effect of over 80% in size.
Potency is read from the fitted curve at half-maximal effect.

The target in the experiment is N-terminal Xaa-Pro-Lys N-methyltransferase 1 (Homo sapiens) (UniProt Q9BV86). The experiment can be described thus: qHTS Assay for Inhibitors of N-terminal methyltransferase 1 (NTMT1): ThioGlo3 Assay Confirmatory Screen, Round 1. The settings on record: NTMT1 SAHH-coupled ThioGlo3 fluorescence, 30 min; series mostly up to 56.8 µM. The source says: Assay Submitter (PI): Rong Huang Ph.D, Purdue University, West Lafayette, IN 47907 The N-terminal methytransferase 1 is the first methyltransferase that methylates protein alpha-N-amines and plays an important role in regulating cell mitosis, chromatin interactions and DNA repair. It is observed to be over-expressed in various cancer patient tissues like malignant melanoma and colorectal cancer tissues. Knockdown of NTMT1 in cancer cells causes cell mitotic defects and enhances sensitivity to DNA damaging chemotherapeutics. […] These critical cellular processes in which NTMT1 is implicated, coupled with emerging links to cellular dysfunction, strengthen the inference that NTMT1 is a compelling novel anticancer target. Progress have been made in understanding the molecular properties of NTMT1 and the biological consequences of protein alpha-N-terminal methylation, but there are no specific small molecule probes available for NTMT1 to fully characterize its MTase activity. To address this unmet need, a panel of assay is created and established to enable quantitative high-throughput screening (qHTS) for novel, potent, and selective small molecule NTMT1 inhibitors. Two orthogonal qHTS that use different reagents (ThioGlo vs. MTaseGlo) are developed for primary robotic screening against the NCATS chemical library of more than 400,000 small molecules. Identified inhibitors are reacquired, validated, and further characterized. […] Early Translation Branch (ETB) National Center for Advancing Translational Sciences (NCATS) National Institute of Health (NIH)
N-terminal Xaa-Pro-Lys N-methyltransferase 1 (Homo sapiens), sequence (Q9BV86 whole entry, looked up): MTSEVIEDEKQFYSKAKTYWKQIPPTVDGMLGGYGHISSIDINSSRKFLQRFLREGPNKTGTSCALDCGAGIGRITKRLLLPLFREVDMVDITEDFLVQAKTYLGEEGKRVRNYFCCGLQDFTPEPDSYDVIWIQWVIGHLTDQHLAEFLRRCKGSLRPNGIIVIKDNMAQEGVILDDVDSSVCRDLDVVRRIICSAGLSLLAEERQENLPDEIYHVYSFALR
Materials: NTMT1 enzyme, substrate SPKRIA, control peptide RCC1-6 is provided by the Huang laboratory. ThioGlo3 Assay: In brief, 125nM NTMT1 enzyme was dispensed into a 1536-well assay plate with Aurora Discovery BioRAPTR Flying Reagent Dispenser (FRD, Beckton-Dickenson). Compounds (at various concentration) or 1uM RCC1-6 (SPKRIA) control were transferred to the assay plate using the Kalypsys 1536-pintool apparatus. After 1 min of room temperature incubation, 1uL of substrate (100uM SAM, 10uM SAHH, 15uM ThioGlo3) was added to the wells bringing the final assay volume to 4uL. Initial (background) fluorescence readout (EX: 340nm, EM: 450nm) was then detected using the PerkinElmer ViewLux microplate imager and a final fluorescence readout was taken after 30 min of room temperature incubation. The data was normalized to the background fluorescence.
In general terms: qHTS replaces the single test concentration by a dilution series.
Take `Nc1ncnc2c1ncn2[C@@H]1O[C@H](COP(=O)(O)OP(=O)(O)OP(=O)(O)O)[C@H]2OC3(O[C@H]21)C([N+](=O)[O-])=CC(=[N+]([O-])[O-])C=C3[N+](=O)[O-]` (stereo partly drawn): the Potency entry is “inactive”.
The value for `Nc1ncnc2c1ncn2[C@@H]1O[C@@H]2CO[P@](=O)(S)O[C@H]2[C@H]1O` was “inactive”; that for `Nc1ncnc2c1ncn2[C@@H]1O[C@@H]2COP(O)(=S)O[C@H]2[C@H]1O` (stereo partly drawn) was “inactive”; that for `Nc1ncnc2c1ncn2[C@@H]1O[C@H](COP(=O)(O)CP(=O)(O)O)[C@@H](O)[C@H]1O` was “inactive”.
`CCN(CC)c1ncnc2c1ncn2[C@@H]1O[C@H](COP(=O)(O)OP(=O)(O)C(Br)(Br)P(=O)(O)O)[C@@H](O)[C@H]1O`: the Potency result is “inactive”.
Consider `COc1cc2nc(N3CCCN(C)CC3)nc(N(C)C3CCN(C)CC3)c2cc1OC`, for which the Potency was 24.1 µM (active).
For `CCNC(=O)[C@H]1O[C@@H](n2cnc3c(N)ncnc32)[C@H](O)C1O` (stereo partly drawn), the Potency entry was “inactive”.
As for `Nc1ncnc2c1nc(Sc1ccc(Cl)cc1)n2[C@@H]1O[C@@H]2COP(O)(=S)O[C@H]2[C@H]1O` (stereo partly drawn), the entry is “inactive”.
